Assay outcomes (PubChem BioAssay)
Compounds with a hit are over-represented: about 2.2% of the library has one in this group of screens.
PGC1a acetyl inh: lowers PGC1a acetylation signal in U2OS cells; hit rate 0.17% among 350,000; AlphaScreen anti-acetyl-lysine; with virally co-expressed GCN5 acetyltransferase; inhibition, % at 15.6 µM;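 active means every replicate shows inhibition of at least 40%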;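 further: 0% = neutral control wells and 100% = positive control wells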
DENV2 CPE rescue: protects cells from dengue virus 2 cytopathic effect. DENV2-infected cells, cytopathic effect rescue, plate reader. CPE inhibition, % at 9.99 µM. hit rate 1.7% among 350,000; in the data active means CPE inhibition above about 20%, passing the limit was not always enough; tested in BHK-21 cells;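 further: 0% = median of neutral control wells and 100% = median of positive control wells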
miR122 inh: inhibitors of miR-122 in Huh7 cells; Huh7 miR-122 Renilla luciferase sensor, 48 h; neutral wells = 0, positive control = 100; activation (reporter increase), % at 12.5 µM; hit rate 0.3% among 340,000; AID 602342;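 active means mean replicate activation score at least 90 and every replicate individually at or above 90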;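 further: higher luciferase means less miR-122 activity so hits act as miR-122 inhibitors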
C2C12 statin: protects C2C12 myotubes from simvastatin toxicity. ATP luminescence, 48 h; scaled: DMSO 0, geranylgeraniol control 100. rescue of ATP level, % at 7.49 µM. hit rate 0.78% among 330,000;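 active means mean ATP rescue above about 67%, or every replicate alone reaching that limit, limit read from the data, passing the limit was not always enough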;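 further: myotubes were challenged with 10 µM simvastatin during compound exposure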
PvdQ inh: blocks Pseudomonas aeruginosa PvdQ acylase activity | purified PvdQ acylase, fluorescence plate reader | inhibition, % at 10 µM | hit rate 0.063% among 340,000; in the data active means inhibition above about 30%, passing the limit was not always enough;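 further: 0% = vehicle neutral wells and 100% = reference inhibitor wells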
Numbers without * were called inactive; ? = inconclusive; . = not tested or not shown; [ ] = dose if it differs, or a comment.

SMILES	PGC1a acetyl inh	DENV2 CPE rescue	miR122 inh	C2C12 statin	PvdQ inh
CCS(=O)(=O)Nc1ccc2c(c1)C(=O)N(C)[C@H]1CC[C@H](CC(=O)NCCOC)O[C@@H]1CO2	.	-0.9	.	-8.6	.
CC(C)NC(=O)Nc1ccc2c(c1)C(=O)N([C@@H](C)CO)C[C@H](C)[C@H](CN(C)C(=O)Nc1ccc3c(c1)OCO3)O2	1.4	87.3*	4.0[16.7 µM]	6.2	.
CCC1=C(OC(=O)N(CC)CC)N2C(=O)OC(=NCC3CC3)[C@]2(C)[C@H]2C1=CC[C@H]1C(=O)NC(=O)[C@H]12	.	46.4*	.	1.7	-0.3
Cc1cc(S(=O)(=O)NCC(c2ccccc2)c2ccccc2)ccc1-n1cnnn1	1.9	.	125.2*	3.3	0.3
CCCc1nc2c(C)cc(Br)cn2c1Cc1ccc(OC)cc1C	4.4	20.6*	-3.0	-4.4	.
Cc1noc(C)c1S(=O)(=O)N(C)C[C@H]1Oc2ccc(NC(=O)CCN3CCOCC3)cc2CC(=O)N([C@@H](C)CO)C[C@H]1C	3.7	-2.8	.	.	.
C[C@H](CO)N1C[C@H](C)[C@H](CN(C)C(=O)Nc2ccc3c(c2)OCO3)Oc2ccc(NS(=O)(=O)c3ccccc3)cc2C1=O	1.8	-9.4	-2.1[16.7 µM]	.	.
CCNC(=O)[C@@H]1[C@@H](CO)[C@@H]2Cn3c(ccc(-c4ccccc4OC)c3=O)[C@@H]2N1S(C)(=O)=O	.	-6.7	0.9[16.7 µM]	-6.0	.
Cc1ccc(CNS(=O)(=O)c2ccc3c(c2)C(C)(C)C(=O)N3C)cc1	-3.4	?	2.4	7.6	-10.5
Cc1ccc(S(=O)(=O)Nc2ccc(-n3cnnn3)cc2)c(C)c1	-3.8	-3.4	148.7*	1.6	-12.4
Cc1ccc(S(=O)(=O)N(C)C[C@H]2Oc3ccc(NC(=O)c4ccncc4)cc3C(=O)N([C@H](C)CO)C[C@H]2C)cc1	1.1	41.7*	37.2[16.7 µM]	-11.3	.
CCN(C[C@@H]1[C@@H](c2ccc(-c3ccccc3)cc2)[C@H](CO)N1C(C)=O)C(C)=O	0.8	22.2*	-5.5[16.7 µM]	15.9	.
C[C@@H]1CCCCO[C@@H](CN(C)C)[C@H](C)CN([C@H](C)CO)C(=O)c2cc(NC(=O)c3ccncc3)ccc2O1	3.3	3.7	4.6[16.7 µM]	-4.2	.
COCC(=O)N1CC2(CN(C(=O)NC(C)C)C2)c2c(n(C)c3cc(OC)ccc23)[C@@H]1CO	-12.6	25.8*	.	.	.
CCCCn1c(SCc2ccccn2)nc2c1c(=O)n(C)c(=O)n2C	10.6	.	27.5	117.3*	-2.8
CC(NC(=O)c1ccccc1)C(=O)OCn1nnc2ccccc2c1=O (stereo not given)	.	33.2*	.	-0.7	14.3
C[C@@H]1CN([C@H](C)CO)C(=O)CCCn2cc(nn2)CO[C@@H]1CN(C)Cc1ccc(Cl)c(Cl)c1	10.4	.	4.4[16.7 µM]	10.5	.
COC(=O)c1ccccc1NC(=O)C1COc2ccccc2O1 (stereo not given)	-20.0	.	-0.6	-1.0	5.7
CCCNC(=O)N(C)C[C@@H]1Oc2ncc(-c3ccc(F)cc3)cc2C(=O)N([C@@H](C)CO)C[C@@H]1C	-5.1	-1.0	-9.5[16.7 µM]	7.5	.
C[C@H](CO)N1C[C@H](C)[C@H](CN(C)S(=O)(=O)c2cn(C)cn2)OCc2cnnn2CCCC1=O	-12.9	?	-3.2	10.3	.
Cc1noc(C)c1S(=O)(=O)N(C)C[C@@H]1OCCCC[C@@H](C)Oc2ccc(NC(=O)Nc3ccc(F)cc3)cc2C(=O)N([C@H](C)CO)C[C@H]1C	3.3	-3.5	-3.8[16.7 µM]	.	.
COc1ccc(OC)c(CNS(=O)(=O)c2cc(-c3cc(C)no3)ccc2OC)c1	51.1*	0.7	13.4	3.9	-9.7
CCN(CC)CC(C)(C)COC(=O)c1oc2ccccc2c1C	-0.5	9.4	8.8	.	-7.4
CCCc1cc(CNC(=O)C2CCC(=O)N(CCc3cccc(F)c3)C2)on1 (stereo not given)	-2.8	54.6*	-4.5	-6.9	-15.1
O=C1c2ccccc2C(=O)N1CC(=O)N1c2ccccc2Sc2ccccc21	-0.2	0.5	-1.6	5.3	-15.5
SMILES	PGC1a acetyl inh	DENV2 CPE rescue	miR122 inh	C2C12 statin	PvdQ inh
C[C@H](CO)N1C[C@H](C)[C@H](CN(C)Cc2cncnc2)Oc2cc(C3=CCCCC3)ccc2S1(=O)=O	-0.4	29.5*	-2.0[16.7 µM]	-6.8	.
CN(C)c1ccc(C#Cc2ccc3cc(CCCO)oc(=O)c3c2)cc1	-8.8	77.6*	-4.6	-24.0	-12.9
C=C(C)COC(=O)c1ccccc1C(=O)OCC1(C)CO1 (stereo not given)	-2.0	-3.5	-8.0	98.1*	-1.2
CNC(=O)C[C@@H]1CC[C@@H]2[C@@H](COc3ccc(NC(=O)C(C)C)cc3C(=O)N2C)O1	6.3	.	23.3[16.7 µM]	-24.2	.
C[C@@H]1CN([C@H](C)CO)C(=O)c2cc(NC(=O)Nc3ccc(F)cc3)ccc2O[C@@H](C)CCCCO[C@H]1CN(C)C(=O)C1CCCCC1	5.0	14.9	-13.1[16.7 µM]	.	.
CC(=O)Nc1ccc(S(=O)(=O)NC2CC3CCC2C3)cc1 (stereo not given)	-19.2	0.9	30.7	5.2	2.1
C[C@@H]1CN([C@@H](C)CO)C(=O)c2cc(NS(=O)(=O)c3ccc(Cl)cc3)ccc2O[C@@H](C)CCCCO[C@H]1CN(C)S(=O)(=O)c1ccccc1	-14.9	-3.7	1.3[16.7 µM]	.	.
C[C@@H]1CN([C@@H](C)CO)C(=O)c2cccc(NC(=O)C3CCCCC3)c2O[C@@H]1CN(C)Cc1ccc(C(=O)Nc2ccccc2N)cc1	6.3	-21.1	184.6*[16.7 µM]	-51.5	.
Cc1noc(C)c1NC(=O)Nc1ccc2c(c1)C(=O)N([C@H](C)CO)C[C@@H](C)[C@H](CN(C)C(=O)Nc1ccc3c(c1)OCO3)O2	8.5	5.5	5.9[16.7 µM]	-7.0	.
Cc1cccc(-c2nnc(-c3cccc4ccccc34)o2)c1	2.6	-3.0	145.6*	-2.9	-0.3
Cc1noc(C)c1NC(=O)Nc1ccc2c(c1)C(=O)N([C@H](C)CO)C[C@@H](C)[C@H](CN(C)C(=O)NC1CCCCC1)OCCCC[C@@H](C)O2	5.2	6.5	-4.0[16.7 µM]	.	.
C[C@@H]1CN([C@H](C)CO)C(=O)c2cc(NS(=O)(=O)c3ccccc3)ccc2O[C@@H](C)CCCCO[C@H]1CN(C)Cc1ccc(Cl)c(Cl)c1	7.4	23.1*	-19.7[16.7 µM]	.	.
COc1cccc(CNC(=O)C[C@H]2C=C[C@@H](NC(=O)C3CC3)[C@H](CO)O2)c1	14.0	8.1	.	-0.8	.
CCN(CC(=O)Nc1ccc(OC)cc1)C(=O)CSCc1c(C)noc1C	4.4	73.9*	-6.5	21.1	-16.3
CC(=O)N1[C@@H]2c3ccc(C4=CCCC4)c(=O)n3C[C@@H]2[C@@H](CO)[C@@H]1C(=O)Nc1ccccc1	.	1.7	.	-0.6	.
CCCCn1c(SCC(=O)Nc2cc(C)[nH]n2)nc2ccsc2c1=O	3.6	.	6.1	16.0	-13.3
CCC(=O)N1CCCCN2[C@@H](CO)[C@@H](c3ccc(-c4cccnc4)cc3)[C@@H]2C1	-1.8	15.7	-3.2[16.7 µM]	10.2	.
COCC(=O)N1CC(=O)N2[C@H](CO)[C@H](c3ccc(C#Cc4cccnc4)cc3)[C@@H]2C1	14.4	2.7	.	.	.
COC(=O)NNC(=O)COc1ccc(Cl)cc1	4.0	3.9	-5.3	93.6*	0.0
CCOC(=O)c1sc(Nc2ccccc2)nc1C	-7.3	.	8.2	-9.4	-12.0
COc1ccc(C(=O)Nc2ccccc2N2CCOCC2)cc1Br	-0.9	.	7.8	117.3*	-16.8
CC(C)CC#Cc1ccc2c(c1)O[C@@H](CN(C)C(=O)c1ccccc1F)[C@H](C)CN([C@@H](C)CO)S2(=O)=O	5.1	39.4*	18.2[16.7 µM]	-26.5	.
CCC(=O)Nc1ccc2c(c1)OC[C@@H](C)NC[C@@H](C)[C@@H](OC)CN(C)C2=O	.	0.2	0.7[16.7 µM]	1.7	.
